Where “and” joins values, the source holds several entries; their conditions need not be identical. Equal values may be shown once. Inconclusive results are not listed. A call without a number means that no potency is given here. The source holds several records for some structures; these can differ, active in one and inactive in another. Calls of active or inactive are those of the source. Unless noted, the call rests on the fitted dose curve; in most records, active means well fitted curve in the direction sought with a large enough effect; inconclusive means small, poorly fitted or top-dose-only effect, or another doubt; inactive means no such curve, though single readings can be large; an effect the other way counts as inactive or inconclusive.
Experiments:
[1] = qHTS for Inhibitors of Plasmodium falciparum (GB4) proliferation (AID 504315); further: nearly all actives have a fitted effect of over 50% in size; further: potency means the concentration at half of the fitted maximal effect
Summary of the method: (§1)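 Parasite growth measured as SYBR Green DNA fluorescence (ex 485, em 535 nm) after overnight lysis following 72 h culture at 37 °C, 0.3% parasitemia, 2.5% hematocrit. Values normalized against DMSO and 0.29 uM artemisinin controls, with plate-stack correction.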

[2] = qHTS for Inhibitors of Plasmodium falciparum (7G8) proliferation (AID 504316); further: nearly all actives have a fitted effect of over 65% in size; further: potency means the concentration at half of the fitted maximal effect; on activity change, negative = inhibition: series mostly up to about 6.7 µM
Summary of the method: as §1

[3] = qHTS for Inhibitors of Plasmodium falciparum (HB3) proliferation (AID 504318); further: nearly all actives have a fitted effect of over 60% in size; further: potency means the concentration at half of the fitted maximal effect
Summary of the method: as §1

[4] = qHTS for Inhibitors of Plasmodium falciparum (CP250) proliferation (AID 504320)
Summary of the method: as §1

[5] = target: Atrial natriuretic peptide receptor 1 (Homo sapiens) (UniProt P16066); test: Natriuretic polypeptide receptor (hNpr1) antagonism - Pilot CMLD screen (AID 1347052; calls by dose curve;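 further: cGMP level read as GloSensor luciferase luminescence after agonist stimulation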; further: potency means the concentration at half of the fitted maximal effect;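 on activity change, negative = inhibition: HEK293 cells with hNpr1 stimulated by hNppA peptide at 0.1 nM; series mostly up to about 9.2 µM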)
[6] = target: Cytochrome P450 2C9 (Homo sapiens) (UniProt P11712); test: qHTS Assay for Inhibitors and Substrates of Cytochrome P450 2C9 (AID 883); further: nearly all actives have a fitted effect of over 60% in size
Summary of the method: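 Inhibition of CYP2C9 is scored as loss of luminescence, with 57uM sulphaphenazole defining 100% inhibition. Substrate Luciferin-H is used at 100uM, equal to its KM; enzyme at 10nM in 25mM KPO4, 60 min at 37C with NADPH regeneration.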

[7] = target: Cytochrome P450 3A4 (Homo sapiens) (UniProt P08684); test: qHTS Assay for Inhibitors and Substrates of Cytochrome P450 3A4 (AID 884); further: series mostly up to about 57 µM; nearly all actives have a fitted effect of over 50% in size
Summary of the method: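 Luminescent readout of luciferin produced by CYP3A4 (20 nM) dealkylation of Luciferin-PPXE, 25 uM (its KM). NADPH-driven reaction ran 60 min at RT after 10 min compound preincubation; data scaled to 57 uM ketoconazole as 100% inhibition.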

[8] = target: Cytochrome P450 2C19 (Homo sapiens) (UniProt P33261); test: qHTS Assay for Inhibitors and Substrates of Cytochrome P450 2C19 (AID 899); further: nearly all actives have a fitted effect of over 60% in size
Summary of the method: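 5nM enzyme + 10uM Luciferin-H EGE (=KM), 50mM KPO4; cpd pin-transferred, 10 min 37C; NADPH regen, 60 min 37C; stopped w/ luciferin detection reagent, 20 min; luminescence. Normalized to 57uM ketoconazole (AC100).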

Chain of Atrial natriuretic peptide receptor 1 (Homo sapiens) (P16066 whole entry, looked up): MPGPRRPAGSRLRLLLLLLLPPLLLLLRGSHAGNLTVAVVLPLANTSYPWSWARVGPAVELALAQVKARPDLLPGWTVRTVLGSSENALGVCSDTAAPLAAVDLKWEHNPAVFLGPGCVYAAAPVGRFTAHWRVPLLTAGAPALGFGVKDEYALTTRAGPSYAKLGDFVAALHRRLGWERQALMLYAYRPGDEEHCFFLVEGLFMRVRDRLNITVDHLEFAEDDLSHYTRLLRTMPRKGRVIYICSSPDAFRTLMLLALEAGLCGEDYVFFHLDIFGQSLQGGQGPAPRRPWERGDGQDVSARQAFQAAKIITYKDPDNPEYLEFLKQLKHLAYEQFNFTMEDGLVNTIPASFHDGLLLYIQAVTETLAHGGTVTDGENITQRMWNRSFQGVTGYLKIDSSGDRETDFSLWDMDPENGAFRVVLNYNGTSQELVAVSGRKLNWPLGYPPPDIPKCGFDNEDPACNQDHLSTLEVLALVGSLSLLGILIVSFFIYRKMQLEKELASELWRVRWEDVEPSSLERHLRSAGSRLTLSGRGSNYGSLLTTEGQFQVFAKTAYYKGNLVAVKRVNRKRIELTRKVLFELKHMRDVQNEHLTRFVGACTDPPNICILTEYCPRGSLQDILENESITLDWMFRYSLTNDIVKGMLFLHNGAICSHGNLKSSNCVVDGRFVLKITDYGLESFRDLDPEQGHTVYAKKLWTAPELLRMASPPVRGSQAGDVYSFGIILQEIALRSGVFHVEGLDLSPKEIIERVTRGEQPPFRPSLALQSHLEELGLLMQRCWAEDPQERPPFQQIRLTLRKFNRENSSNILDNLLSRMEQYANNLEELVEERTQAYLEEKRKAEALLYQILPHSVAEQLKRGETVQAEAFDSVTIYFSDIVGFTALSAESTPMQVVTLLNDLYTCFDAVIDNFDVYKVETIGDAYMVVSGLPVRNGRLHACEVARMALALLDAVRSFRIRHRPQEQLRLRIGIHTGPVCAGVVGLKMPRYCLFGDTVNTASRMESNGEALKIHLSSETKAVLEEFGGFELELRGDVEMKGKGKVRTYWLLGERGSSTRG
Chain of Cytochrome P450 2C19 (Homo sapiens) (P33261 whole entry, looked up): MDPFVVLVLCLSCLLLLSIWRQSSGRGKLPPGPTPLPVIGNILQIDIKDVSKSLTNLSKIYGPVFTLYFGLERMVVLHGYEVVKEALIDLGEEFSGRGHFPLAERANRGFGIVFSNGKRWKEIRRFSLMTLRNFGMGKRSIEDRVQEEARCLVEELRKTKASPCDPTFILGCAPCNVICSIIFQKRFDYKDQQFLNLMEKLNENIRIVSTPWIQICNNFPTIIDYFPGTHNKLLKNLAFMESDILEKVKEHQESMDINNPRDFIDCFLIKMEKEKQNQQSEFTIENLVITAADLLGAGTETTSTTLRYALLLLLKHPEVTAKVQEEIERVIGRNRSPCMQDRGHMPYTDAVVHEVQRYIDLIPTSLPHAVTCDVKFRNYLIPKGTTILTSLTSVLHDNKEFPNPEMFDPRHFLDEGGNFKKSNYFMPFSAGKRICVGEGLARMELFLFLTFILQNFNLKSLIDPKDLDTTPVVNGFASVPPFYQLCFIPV
Chain of Cytochrome P450 2C9 (Homo sapiens) (P11712 whole entry, looked up): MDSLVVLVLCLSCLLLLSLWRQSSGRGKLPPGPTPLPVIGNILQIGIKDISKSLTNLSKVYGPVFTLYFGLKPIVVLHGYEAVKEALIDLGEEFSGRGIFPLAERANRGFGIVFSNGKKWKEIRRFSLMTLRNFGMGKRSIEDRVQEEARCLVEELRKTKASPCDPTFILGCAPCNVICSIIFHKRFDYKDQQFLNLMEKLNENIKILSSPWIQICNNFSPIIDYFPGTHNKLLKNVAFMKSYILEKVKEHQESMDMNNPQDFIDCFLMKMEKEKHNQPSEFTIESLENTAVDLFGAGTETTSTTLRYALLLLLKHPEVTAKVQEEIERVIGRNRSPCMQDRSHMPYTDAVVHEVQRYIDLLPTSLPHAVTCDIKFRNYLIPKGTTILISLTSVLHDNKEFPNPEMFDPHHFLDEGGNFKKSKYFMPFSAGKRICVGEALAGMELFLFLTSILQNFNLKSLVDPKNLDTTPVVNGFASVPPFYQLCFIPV
Chain of Cytochrome P450 3A4 (Homo sapiens) (P08684 whole entry, looked up): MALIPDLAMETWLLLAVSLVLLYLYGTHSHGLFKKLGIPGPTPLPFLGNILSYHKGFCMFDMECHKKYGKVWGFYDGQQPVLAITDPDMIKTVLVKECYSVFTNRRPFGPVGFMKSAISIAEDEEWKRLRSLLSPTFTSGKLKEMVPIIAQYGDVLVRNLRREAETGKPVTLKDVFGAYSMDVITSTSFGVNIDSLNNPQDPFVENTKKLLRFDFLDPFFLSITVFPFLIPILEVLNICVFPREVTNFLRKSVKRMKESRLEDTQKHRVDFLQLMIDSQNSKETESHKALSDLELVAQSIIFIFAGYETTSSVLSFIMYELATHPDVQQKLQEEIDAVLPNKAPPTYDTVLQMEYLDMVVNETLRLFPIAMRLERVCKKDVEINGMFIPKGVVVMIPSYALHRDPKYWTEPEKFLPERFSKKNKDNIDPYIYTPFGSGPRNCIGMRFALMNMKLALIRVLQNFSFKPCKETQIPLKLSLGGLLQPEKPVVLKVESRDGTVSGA

| SMILES | Potency [1] | Potency [2] | Potency [3] | Potency [4] | Potency [5] | activity change, negative = inhibition [6] | activity change, negative = inhibition [7] | activity, negative = inhibition [8] |
| --- | --- | --- | --- | --- | --- | --- | --- | --- |
| C[C@@H]1CC[C@H]2C(=O)N(Cc3ccccc3)C[C@@H](O)CN2[C@@H]1c1cccc(Br)c1 | inactive | inactive | inactive | inactive | inactive | – | – | – |
| COc1ccc([C@]23Cc4ccccc4[C@H](O2)c2c(c4ccc(OC)cc4oc2=O)O3)cc1 | 1.9 µM (active) | 1.69 µM (active) | – | – | inactive | – | – | – |
| COC[C@@H](O)[C@H]1OCc2ccccc2[C@H]1C=Cc1ccccc1 | inactive | inactive | inactive | inactive | inactive | – | – | – |
| COC(=O)C[C@H]1c2ccccc2[C@@H]2C(=C[C@@H](C)[C@H]3C(=O)NC(=O)[C@H]32)N1C(=O)OC | inactive | inactive | inactive | inactive | inactive | – | – | – |
| CCN1C(=NCCCOC(C)C)NC(c2ccccc2)C(C(=O)OC)=C1C (stereo not given) | inactive | inactive | inactive | inactive | inactive | – | – | – |
| N#CCCCSc1nnnn1-c1cc(C(F)(F)F)cc(C(F)(F)F)c1 | inactive | inactive | – | – | inactive | – | – | – |
| COc1ccc(COC(=O)NN=C2C[C@@H](O)[C@@H](O)[C@@H]3[C@H]4C(=O)N(Cc5ccc6c(c5)OCO6)C(=O)[C@@H]4CC[C@H]23)cc1 | inactive | inactive | inactive | – | inactive | – | – | – |
| COc1ccc(O[C@H]2C=C[C@@H](c3ccccc3)O[C@H]2CON=C2c3cc(OC)ccc3O[C@H](c3cccc(OC)c3)[C@H]2O)cc1 | inactive | 1.69 µM (active) | – | – | inactive | – | – | – |
| CC(=O)C1=CN(CCC=Cc2ccccc2)C(=O)NC1c1ccccc1 (stereo not given) | inactive | inactive | inactive | inactive | inactive | – | – | – |
| COc1ccc([C@]23Cc4ccccc4[C@H](O2)C2=C(O3)C(=O)c3ccccc3C2=O)cc1 | 1.69 µM (active) | 1.69 µM (active) | 1.51 µM (active) | – | inactive | – | – | – |
| C=CCOC(=O)N[C@H](c1cccc(C(F)(F)F)c1)C(C(C)=O)C(C)=O | inactive | inactive | inactive | inactive | inactive | – | – | – |
| COC(=O)NC(CCc1ccccc1)C(C(C)=O)C(=O)OC (stereo not given) | inactive | inactive | inactive | inactive | inactive | – | – | – |
| O=C(C=Cc1ccccc1)c1ccccc1O | inactive | inactive | inactive | inactive | inactive | – | – | – |
| C[C@@H](ON=C1[C@H]2CCn3c(=O)n(-c4ccccc4)c(=O)n3[C@@H]2[C@H](O)[C@@H]2O[C@H]12)c1cn([C@H](CO)Cc2ccccc2)nn1 | inactive | inactive | inactive | inactive | inactive | – | – | – |
| COc1cccc(CO[C@H]2C=C[C@@H](c3ccccc3)O[C@H]2CBr)c1 | inactive | inactive | inactive | – | inactive | – | – | – |
| CCOC(=O)OC[C@H]1O[C@H](C#Cc2ccc(C(C)(C)C)cc2)C=C[C@H]1OC(=O)OCC | 1.69 µM (active) | 2.13 µM (active) | – | – | inactive | – | – | – |
| O=P1(O)Oc2c(c(-c3ccccc3)cc3ccccc23)-c2c(-c3ccccc3)cc3ccccc3c2O1 | inactive | inactive | inactive | inactive | inactive | – | – | – |
| CC1(OC(=O)C2CCCC2)C(=O)C=C2C=C(c3ccsc3)N(C(CO)CO)C=C2C1=O (stereo not given) | inactive | inactive | inactive | inactive | inactive | – | – | – |
| C[C@@H]1C[C@](C)(C(=O)c2ccco2)C=C1c1ccco1 | inactive | inactive | inactive | – | inactive | – | – | – |
| C=CCCC1(C(=O)c2ccccc2)C(=O)C(CC=C(C)C)=C(OC)C(CC=C(C)C)(CCC=C(C)C)C1=O (stereo not given) | 1.69 µM (active) | 1.51 µM (active) | 1.69 µM (active) | – | inactive | – | – | – |
| C[C@@H]1C=CCCO[C@]12C(=O)N(Cc1ccccc1C(F)(F)F)c1ccccc12 | inactive | inactive | inactive | inactive | inactive | – | – | – |
| COc1cc2c(cc1OC)C1OC(c3ccsc3)(C2)Oc2cc(C)oc(=O)c21 (stereo not given) | inactive | inactive | inactive | – | inactive | – | – | – |
| COCC1=C(C(=O)OC)C(c2ccccc2)N(C(C)=O)C(=O)N1 (stereo not given) | inactive | inactive | inactive | – | inactive | – | – | – |
| CCN1C(=NCc2cccc(C(F)(F)F)c2)NC(c2cccs2)C(C(=O)OC)=C1C (stereo not given) | inactive | inactive | inactive | inactive | inactive | – | – | – |
| CCc1cc2c(nc1CC)CCN(CCC(C)=NO[C@@H](C)CN1CCCc3nc(C)c(C)cc31)C2 | inactive | – | – | – | inactive | – | – | – |
| C#CCCCON=C1C[C@@H](O)[C@H](O)[C@H]2[C@@H]3C(=O)N(C[C@@H]4CCCO4)C(=O)[C@@H]3CC[C@H]12 | inactive | inactive | inactive | inactive | inactive | – | – | – |
| CC(C)=CCN1C(=O)[C@]2(OCCC=C[C@H]2C)c2c(Br)cccc21 | inactive | inactive | inactive | inactive | inactive | – | – | – |

| SMILES | Potency [1] | Potency [2] | Potency [3] | Potency [4] | Potency [5] | activity change, negative = inhibition [6] | activity change, negative = inhibition [7] | activity, negative = inhibition [8] |
| --- | --- | --- | --- | --- | --- | --- | --- | --- |
| CCc1cc2c(nc1CC)CCN(CCC(C)=NOC[C@@H](O)COCc1ccco1)C2 | inactive | 1.51 µM (active) | – | – | inactive | – | – | – |
| COC(=O)C1=C(C)N(CC2CC2)C(=NCCc2cccnc2)NC1c1ccccc1 (stereo not given) | inactive | inactive | inactive | inactive | inactive | – | – | – |
| CCN1C(=O)NC(CCc2ccccc2)C(C(C)=O)=C1C (stereo not given) | inactive | inactive | inactive | inactive | inactive | – | – | – |
| CCCC[C@]12Cc3cc(OC)c(OC)cc3[C@H](O1)C1=C(CC3(CCCCC3)OC1=O)O2 | inactive | inactive | inactive | – | inactive | – | – | – |
| COC(=O)[C@H](COC(C)(C)C)NC(=O)O[C@@H]1C(=O)c2cc(Br)ccc2O[C@H]1c1ccc2c(c1)OCO2 | inactive | inactive | inactive | inactive | inactive | – | – | – |
| CC(C)(C)Nc1oc(-c2ccccc2)nc1-c1ccccc1 | inactive | inactive | inactive | inactive | inactive | – | – | – |
| COC(=O)C1=C(C)[C@@H](O)[C@@H](C)[C@](C)(c2cc(OC)c(C)c(OC)c2COc2ccccc2)O1 | inactive | inactive | inactive | – | inactive | – | – | – |
| COC1=C[C@H](C(=O)N[C@H]2CCCC[C@H]2NC(C)=O)[C@H](C)[C@@H](c2ccccc2)CC1=O | inactive | inactive | – | inactive | inactive | – | – | – |
| COc1ccc2c(c1)O[C@@H](c1ccc3c(c1)OCO3)[C@H](OC(=O)Nc1ccc(OC(F)F)cc1)C2=O | inactive | inactive | inactive | inactive | inactive | – | – | – |
| CCCCCCCC=CC1=CC2(C)CC1(C)C(CCCCCCC)CC2=O (stereo not given) | inactive | inactive | inactive | inactive | inactive | – | – | – |
| C=CCN=C1N[C@@H](c2ccccc2)[C@H](C(=O)OC)[C@@H](C)N1CC | inactive | inactive | inactive | inactive | inactive | – | – | – |
| N#Cc1ccc2c(c1)C[C@]1(c3ccsc3)OC3=C(C(=O)OC4(CCCCC4)C3)[C@H]2O1 | inactive | inactive | – | inactive | inactive | – | – | – |
| C[C@H]1Cc2c(-c3ccccc3)nc3c(c2CO1)CN(C(=O)Cc1cccs1)CC3 | inactive | inactive | inactive | inactive | inactive | – | – | – |
| CCc1cc2c(nc1CC)CCN(CCC(C)=NOC[C@@H](O)[C@H]1O[C@@H]3OC(C)(C)O[C@H]3[C@@H]1O)C2 | inactive | 1.69 µM (active) | 2.94 µM (active) | inactive | inactive | – | – | – |
| COC(=O)CC=C[C@@H](C)[C@@H](C=NO[C@@H](C)c1cn([C@H](CO)Cc2ccccc2)nn1)NS(=O)(=O)c1ccc(C)cc1 | inactive | inactive | inactive | inactive | inactive | – | – | – |
| COc1cc(C(CC2=CCCCC2)NC(=O)C(F)(F)F)cc(OC)c1OC (stereo not given) | inactive | inactive | inactive | inactive | inactive | – | – | – |
| COC(=O)N1C(C)=Cc2ccccc2C1CC(C)=CC(C)=O (stereo not given) | inactive | inactive | inactive | inactive | inactive | – | – | – |
| C(#C[C@@H]1C=C[C@H]2OC(c3ccccc3)OC[C@H]2O1)c1ccccc1 (stereo not given in full) | inactive | inactive | – | inactive | inactive | – | – | – |
| C=CCNC(=O)[C@H]1C=C(OC)C(=O)C[C@H]2c3ccccc3C[C@]12C | inactive | inactive | – | inactive | inactive | – | – | – |
| C(=Cc1nc(-c2ccccc2)oc1Nc1ccc2ccccc2c1)c1ccccc1 | inactive | inactive | inactive | inactive | inactive | – | – | – |
| CCCNC(=O)OC[C@H]1O[C@H](CCON=C(C)CCC(=O)OC[C@H]2O[C@H](C#Cc3ccccc3)C=C[C@H]2Oc2ccc(C)cc2)C=C[C@H]1Oc1ccc(OC)cc1 | inactive | inactive | – | inactive | inactive | – | – | – |
| CCCCc1cc2c(cn1)=C(OC(=O)c1cccs1)C(C)(OC(=O)CC)C(=O)C=2 (stereo not given) | 1.69 µM (active) | 1.69 µM (active) | 1.9 µM (active) | inactive | inactive | – | – | – |
| COC(=O)C(C(C)=O)C1c2ccccc2C=C(C)N1C(=O)OC (stereo not given) | inactive | inactive | inactive | inactive | inactive | – | – | – |
| COC(=O)CC=C[C@@H](C)[C@@H](COc1ccccc1Br)OC | inactive | inactive | inactive | inactive | 0.944 µM (active) | – | – | – |
| C=COC[C@@H]1CN2[C@H](c3ccc(Br)cc3)[C@H](C)CC[C@H]2C(=O)O1 | inactive | inactive | inactive | inactive | inactive | – | – | – |
| C=CCNC(=O)N1C2=NC(C(=O)OC)=C(C(=O)OC)[C@@H]3N(C)c4ccccc4[C@]23C[C@H]1CO | inactive and 1.9 µM (active) | inactive and 1.69 µM (active) | inactive and 2.94 µM (active) | inactive | inactive | – | – | – |
| CC1(O)C(=O)C=C2C=C3CCCN3C=C2C1=O (stereo not given) | inactive | inactive | inactive | – | inactive | 3.99% [at 11.4 µM] (inactive) | -12% [at 11.4 µM] (inactive) | 32.3% [at 11.4 µM] (inactive) |
